Compound activity from PubChem.
ROS inducer = ROS inducers in U2OS cancer cells, primary screen, cell-based, H2DCF-DA fluorescence; ROS induction (% of piperlongumine), % at 10 µM; U2OS ROS induction; hit rate 2% among 46,000; AID 624156, 2012; in the data active = ROS induction above about 79%, passing the limit was not always enough;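 note: 0% = DMSO vehicle median and 100% = reference compound median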
YB-1 expr inh = inhibitors of YB-1 gene expression, primary screen, cell-based, fluorescence | U2OS, qRT-PCR YB-1 vs CDIP delta delta Cp, 16 h; active compounds read high; zero = DMSO, each unit about twofold | delta delta Cp (YB-1 minus CDIP) (no concentration beside the values) | hit rate 0.37% among 30,000 | AID 434959, 2010;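 active = delta delta Cp rounded down to an integer at or above 3, about 3 SD of DMSO wells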;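 note: higher means less YB-1 transcript or more CDIP transcript relative to DMSO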
* = called active by the depositor. Compounds with a hit are over-represented: about 2.3% of the library has one in this group of screens.

For COc1ccccc1NC(=O)CSc1nnnn1-c1cc(C)cc(C)c1 the results were ROS inducer 0.
Screening C=C(C)C(=O)O[C@H]1[C@H]2C(=C)C(=O)O[C@@H]2C[C@@H](C)/C=C/C(=O)[C@](C)(O)[C@@H]1OC(=O)C(=C)C returned ROS inducer 56 and YB-1 expr inh 0.48.
Screening OCCN(CCO)c1nc(-c2ccccc2)nc2sc(-c3ccccc3)cc12 returned ROS inducer 116*.
`CCCn1c2ccccc2c2nnc(SCC(=O)N3c4ccccc4Sc4ccccc43)nc21` gave ROS inducer 0.
COc1ccc(CCN2C(=O)/C(=C/c3ccccc3Cl)SC2=S)cc1OC was read as ROS inducer -13.
`C[C@H](CO)N1C[C@H](C)[C@H](CN(C)Cc2ccccc2)Oc2ccc(NC(=O)Nc3cccc4ccccc34)cc2CC1=O` gave ROS inducer 3 and YB-1 expr inh 0.13.
C[C@@H]1CN([C@@H](C)CO)C(=O)c2cc(NC(=O)CCCCCC(=O)Nc3ccccc3N)ccc2O[C@H]1CN(C)Cc1ccncc1 was read as ROS inducer 13 and YB-1 expr inh 1.
For C[C@H]1CN([C@@H](C)CO)C(=O)c2cccc(NC(=O)NC3CCCCC3)c2O[C@@H]1CN(C)S(=O)(=O)c1ccc(Cl)cc1 the results were ROS inducer 19 and YB-1 expr inh -0.07.
Screening Cc1nc(CCNS(=O)(=O)c2cccs2)cs1 returned ROS inducer -2.
Screening COc1ccc(OCc2nnc3n2N=C(c2ccc(OC)c(OC)c2)C(c2ccccc2)S3)cc1 (configuration not stated) returned ROS inducer 99*.
For C[C@@H]1CN([C@@H](C)CO)C(=O)c2cc(NC(=O)Cc3cn(C)c4ccccc34)ccc2O[C@@H]1CN(C)C the results were ROS inducer -4 and YB-1 expr inh 0.053.
Screening CCc1ccc2nc(Nc3nc4ccccc4c(=O)[nH]3)nc(C)c2c1 returned ROS inducer 132*.
`C[C@H](CO)N1C[C@H](C)[C@@H](CN(C)Cc2ccc(-c3ccccc3)cc2)Oc2c(NC(=O)C3CCOCC3)cccc2C1=O` gave ROS inducer 26 and YB-1 expr inh 0.26.
Screening CCOC(=O)c1cnc2ccc(OCC)cc2c1N(C)Cc1ccccc1 returned ROS inducer 139* and YB-1 expr inh -0.19.
Cc1ccc(NC(=O)CSc2nnc(-c3cccnc3)n2-c2ccc(Br)cc2)cc1F was read as ROS inducer 77*.
COC(=O)/C=C1/C(=O)N/C(=N\c2nc(C)cc(C)n2)N1c1cccc(C)c1 was read as ROS inducer 103* and YB-1 expr inh -0.13.
`Cc1ccc(S(=O)(=O)N(C)C[C@@H]2Oc3ccc(NC(=O)Cc4ccccc4)cc3C(=O)N([C@H](C)CO)C[C@H]2C)cc1` gave ROS inducer -3 and YB-1 expr inh -0.072.
O=C(COc1cccc(NC(=O)c2ccccc2Cl)c1)c1ccc(F)cc1 was read as ROS inducer 7.
For Cc1ccc(C(=O)CSc2nc(C)nc3sc(C)c(C)c23)cc1 the results were ROS inducer 119*.
`O=C(c1ccco1)N(Cc1ccco1)c1ccc(O)cc1` gave ROS inducer -5.
O=c1c(-c2ccccc2)c(O)c2cccc3c4ccccc4n1c23 was read as ROS inducer -6 and YB-1 expr inh -0.032.
Screening C[C@H]1CN([C@@H](C)CO)C(=O)c2cccc(NC(=O)C3CCCCC3)c2O[C@@H]1CN(C)C(=O)Nc1ccccc1 returned ROS inducer 0 and YB-1 expr inh 0.37.
Screening COc1ccccc1-c1cc(C(F)(F)F)nc(S(=O)(=O)CCCC(=O)N2CCOCC2)n1 returned ROS inducer 90*.
`COc1ccc(-c2nnc(-c3ccc(S(=O)(=O)c4ccccc4)cc3)o2)cc1OC` gave ROS inducer 126*.
For Cc1ccc2oc(-c3cc(NC(=O)c4ncn[nH]4)ccc3O)nc2c1 the results were ROS inducer 147*.
Cn1nnc2cc(NC(=O)NCCO)ccc21 was read as ROS inducer -19.
Screening O=C1CC(c2ccccc2Cl)Cc2c1cnn2-c1nc2ccccc2s1 (configuration not stated) returned ROS inducer 19.
`Cc1ccc(S(=O)(=O)CCSc2nc(C3CC3)cc(C(F)(F)F)c2C#N)cc1` gave ROS inducer 58.
For C=CCn1c2ccccc2c2nnc(SCC(=O)c3ccc(Cl)cc3)nc21 the results were ROS inducer 70.
Screening COC(=O)COc1cccc(NC(=O)c2ccccc2F)c1 returned ROS inducer 3.
`C[C@@H]1CN([C@@H](C)CO)C(=O)c2cccc(N(C)C)c2O[C@@H]1CN(C)Cc1ccc(C(=O)O)cc1` gave ROS inducer 11 and YB-1 expr inh -0.35.
CC(C)(C)c1ccc(-c2nnc(-c3ccccc3NC(=O)/C=C\C(=O)O)o2)cc1 was read as ROS inducer 80*.
Screening C=CCN1C(=O)[C@]2(O[C@H](CCn3cc(CCO)nn3)[C@@H]([Si](C)(C)c3ccc(OC)cc3)[C@@H]2C)c2ccccc21 returned ROS inducer 35 and YB-1 expr inh 0.49.
COc1ccc(CN(C)C[C@@H]2OCCCC[C@@H](C)Oc3ccc(NS(=O)(=O)c4ccc(OC)cc4)cc3C(=O)N([C@H](C)CO)C[C@@H]2C)cc1 was read as ROS inducer 172* and YB-1 expr inh 0.33.
`COCCOC(=O)N1C(=O)[C@@]2(c3cc(C#CCCO)ccc31)[C@H](C(=O)N1CCc3cc(OC)c(OC)cc3C1)[C@H]1C(=O)O[C@H](c3ccccc3)[C@H](c3ccccc3)N1[C@@H]2c1ccccc1OCCO` gave ROS inducer 52 and YB-1 expr inh -0.059.
COc1ccc(CN(C)C[C@@H]2Oc3ccc(NC(=O)CCN4CCOCC4)cc3CC(=O)N([C@H](C)CO)C[C@H]2C)cc1 was read as ROS inducer 121* and YB-1 expr inh 0.2.
